HCV inhibitor – inhibitors of hepatitis C virus infection | Huh7.5.1 HCVcc-Cre infection, luciferase reporter, 44 h | Potency, µM (doses to about 41.8 µM), inactives show at the top dose activity change, negative = inhibition, actives largely listed as inhibitors | 340,000 compounds, 3.4% hits | AID 651820; active = well fitted inhibition curve with a large enough effect; inconclusive = small, poorly fitted or top-dose-only effect, or another doubt; inactive = no such curve, though single readings can be large or run the other way; also: potency is read from the fitted curve at half-maximal effect; % is scaled to controls: 0 for no effect and ±100 for the full control effect
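Cells seeded at 1,000/well and cultured 4 h, then compounds added followed by HCVcc-Cre virus (~0.5 moi). After 44 h further culture, luciferase substrate was added, plates held 15 min at room temperature, and luminescence read for 15 sec.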
LASV entry inh – blocks Lassa virus binding to or entry into cells | Potency, µM (series often up to 37.9 µM), for the others: at the highest dose activity change, negative = inhibition, hits mostly inhibitors | Lassa virus pseudotype entry inhibition, cell reporter | 300,000 compounds, 1.2% hits | AID 540256; calls by dose curve; tested in HEK293 cells; also: potency is read from the fitted curve at half-maximal effect; % is scaled to controls: 0 for no effect and ±100 for the full control effect; nearly all actives have a fitted effect of over 50% in size
Marburg entry inh – inhibitors of Marburg virus binding or cell entry; Potency, µM (titrated, usually from 37.8 µM), without a hit: at the top dose activity change, negative = inhibition, most hits filed as inhibitors; 300,000 compounds, 1.8% hits; AID 540276; Marburg virus pseudotyped entry inhibition, cell reporter; calls by dose curve; tested in HEK293 cells; also: potency is read from the fitted curve at half-maximal effect; % is scaled to controls: 0 for no effect and ±100 for the full control effect
SARS PLpro yeast – inhibitors of SARS-CoV papain-like protease in yeast. AID 485353. 330,000 compounds, 0.19% hits. S. cerevisiae expressing SARS-CoV PLpro, growth rescue. Potency, µM (titrated, usually from 32.9 µM), for the others: at the top dose activity, positive = growth rescue, usual class: activators; calls by dose curve; also: potency is read from the fitted curve at half-maximal effect; 0% is about no effect; nearly all actives have a fitted effect of over 55% in size
HCMV inh – inhibitors of human cytomegalovirus | HFF cells, HCMV-luciferase reporter, 72 h; hits give low values | activity change, negative = inhibition, % at 57.5 µM | 410,000 compounds, 4.5% hits; in the data active = activity change below about -60%; inconclusive = no clear call, values can overlap the other calls; inactive = above about -39%; also: % is scaled to controls: 0 for no effect and ±100 for the full control effect
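Compounds were evaluated in HFFs infected with an HCMV luciferase reporter virus (MOI 1 PFU/cell). Luciferase in lysates collected 72 h post infection served as the replication measure.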
FMDV antiviral – blocks foot and mouth disease virus; FMDV antiviral cell-based qHTS; Potency, µM (series often up to 57.9 µM), for inactives: at the top dose activity change, negative = inhibition, hits mostly inhibitors; 410,000 compounds, 1.2% hits; calls by dose curve; tested in HEK293T cells; also: read-out not given here; potency is read from the fitted curve at half-maximal effect; % is scaled to controls: 0 for no effect and ±100 for the full control effect; nearly all actives have a fitted effect of over 45% in size
Active calls of the source: *; ? = inconclusive; nt = no result given; ! = repeats disagree; [ ] = dose if it differs, or a comment. Compounds with a hit are over-represented: about 8% of the library has one in this group of screens.

SMILES	HCV inhibitor	LASV entry inh	Marburg entry inh	SARS PLpro yeast	HCMV inh	FMDV antiviral
CCOC(=O)c1sc2nccc(N(C)C)c2c1N=CN(C)C	?	-2%	?	-1%	-22	-38%
CN(C)C(CNC(=O)c1cc(-c2ccco2)nc2ccccc12)c1ccccc1 (centres undefined)	-24%	5%[46.1 µM]	1%[46.1 µM]	10µM*	18	37%
O=C(CSc1nnc(SCc2ccccc2)s1)N/N=C/c1c(Cl)cccc1Cl	-1%	-5%	?	-12%	?	1%
COc1ccc(Nc2cc(C)nc(-n3nc(C)cc3C)n2)cc1Cl	nt	?	nt	nt	-98*	-9%
COc1cccc(NC(=O)c2cc3c(-c4ccc(Cl)cc4)nn(C)c3s2)c1	nt	?	-22%[46.1 µM]	nt	?	?
CCOC(=O)Cn1c(C(F)(F)F)nc2nc(Cl)c(Cl)nc21	?	-14%[46.1 µM]	-20%	nt	-98*	?
O=C(NCCN1CCOCC1)c1cc2ccccc2o1	12%	10%	14%[46.1 µM]	-2%	-7	14%
O=C1NC[C@@H](CCCCN2C[C@H](Cc3ccccc3)N(CCC3CCCCC3)C(=O)C2=O)N(Cc2ccccc2)C1=O	nt	nt	nt	nt	-17	21%
Cc1cccc(NC(=O)c2sc3nc(-c4ccccc4)cn3c2C)n1	13µM*	?	?	-5%	?	nt
CCOc1ccc(S(=O)(=O)N2CCN(C)CC2)cc1NC(=O)c1ccccc1F	-29%	nt	?	16%	-27	42%
COc1ccc(Cn2c(=O)[nH]c3cc(C(=O)N4CCN(Cc5ccccc5)CC4)ccc3c2=O)cc1	?	-14%	?	4%	-63*	14µM*
O=S(=O)(NCCNc1ncc(C(F)(F)F)cc1Cl)C(F)(F)F	?	-4%	?	-6%	-71*	-6%
COc1ccc(-c2cccc3c2OC(CNC(=O)c2ccc4c(c2)OCO4)C3)nn1 (centres undefined)	nt	nt	nt	nt	nt	31%
CCCOc1ccc(/C=C2\SC(N)=NC2=O)cc1OC	-8%	nt	nt	-1%	185	21%
Cc1cc(O)c(-c2cc(C(=O)Nc3ccc(S(=O)(=O)N4CCOCC4)cc3)[nH]n2)cc1C	?	?	?	-2%	?	?
CCN1C(=NCc2ccc3c(c2)OCO3)NC(c2ccccc2)C(C(=O)OC)=C1C (centres undefined)	nt	nt	-18%[14.2 µM]	nt	nt	nt
O=S(=O)(NCCNC/C=C/c1ccc(Br)cc1)c1cccc2cnccc12	nt	?	10µM*	nt	nt	?
Cc1ccc(S(=O)(=O)c2c(C)nn(C(C)(C)C)c2OC(=O)c2ccco2)cc1	-4%	11µM*	?	-13%	33	13µM*
Cn1c(=O)oc2cc(S(=O)(=O)Nc3ccc4c(c3)OCCO4)ccc21	-5%	1%	5%	nt	-91*	-20%
Cc1nn(-c2ccccc2)c(C)c1/C=N/NC(=O)c1cc(C23CC4CC(CC(C4)C2)C3)[nH]n1	10µM*	?	?	-4%	2	?
COc1ccc(NC(=O)c2ccccc2-c2ccc(C(F)(F)F)cc2)cc1S(=O)(=O)N1CCOCC1	1%	?	-38%	3%	-67*	41%
COc1ccccc1/C=N/NC(=O)c1ccc(C)nc1	-4%	nt	nt	0%	23	4%
CC(C)CN(C(=O)CN1CC=C(c2ccccc2)CC1)c1c(N)n(CC(C)C)c(=O)[nH]c1=O	3.5µM*	-1%[46.1 µM]	-11%	1%	-39	-5%
C/C(=N/NC(=O)c1ccccc1)c1ccc(NC(=O)C(F)(F)F)cc1	1%	1%[46.1 µM]	0%[46.1 µM]	1%	0	15%
COc1ccc(S(=O)(=O)N(CC(=O)NCc2ccccc2)c2ccc(C)cc2)cc1OC	nt	26%[46.1 µM]	nt	nt	-105*	18µM*
SMILES	HCV inhibitor	LASV entry inh	Marburg entry inh	SARS PLpro yeast	HCMV inh	FMDV antiviral
Cc1cccc(CN2CCCC(C(=O)c3cccc(OC(C)C)c3)C2)n1 (centres undefined)	?	nt	nt	1%	?	-17%
O=C(Nc1nnc(SCc2cc(=O)c3ccccc3[nH]2)s1)c1ccccc1	nt	19%[46.1 µM]	nt	nt	-18	?
CC1=NN(c2ccccc2)C(=O)C1N=Nc1ccc(C)cc1 (centres undefined)	nt	nt	nt	1%	nt	nt
CN(C)c1ccnc2sc(C(=O)NCc3ccccc3)c(N)c12	13µM*	?	11%	-18%	-23	nt
Nn1cc(-c2ccccc2)nc1SCC(=O)Nc1ccc2c(c1)OCO2	-8%	1%	10%	-13%	-100*	23%
Cc1ccc(S(=O)(=O)c2cnc(SCC(=O)Nc3ccc4c(c3)OCCO4)[nH]c2=O)cc1Cl	nt	6%[46.1 µM]	nt	nt	-3	-6%
CCN(CC)c1ccc(C(=O)NNC(=O)C2CCN(c3ncnc4sc(C)c(C)c34)CC2)cc1	nt	nt	nt	nt	-15	11µM*
COc1ccc(C(=O)Nc2ccccc2C(=O)NC(C(=O)NCc2ccco2)C(C)C)cc1 (centres undefined)	-20%	-9%	27%	0%	-19	-6%
N#Cc1c(NC(=O)c2ccc(Cn3cc(Br)cn3)o2)sc2c1CCCCC2	?	3%	-30%	-8%	15	0%
CCc1ccc2c(c1)/C(=C/C(=O)c1cccs1)C(=O)N2	22µM*	?	?	-51%	-99*	20µM*
CC(=O)Oc1c(S(=O)(=O)c2ccc(C)cc2)c(C)nn1C(C)(C)C	26%	?	?	-13%	12	-19%
COc1ccccc1NC1=NCCS1	1%	6%	2%	15%	19	7%
Cn1c(=O)oc2cc(S(=O)(=O)NCCC(=O)Nc3ccc4c(c3)OCCO4)ccc21	9%	26%	-6%	4%	9	0%
CC(C)(C)OC(=O)C1=CC[C@@H](c2ccc(Cl)c(Cl)c2)N(S(=O)(=O)c2ccc(F)cc2)[C@H]1c1cccc(F)c1	nt	nt	nt	nt	-64*	?
O=C(N/N=C/c1c(O)ccc2ccccc12)c1cccnc1	5µM*	?	?	-9%	-98*	14%
Oc1cc(-c2nc3ccccc3s2)cc2c1OCCN(Cc1cccn1-c1ccc(Cl)cn1)C2	nt	nt	nt	nt	nt	26%
COc1ccc(C(=O)Nc2ccccc2C(=O)N(Cc2ccco2)C(C(N)=O)C(C)C)cc1 (centres undefined)	-22%	?	?	0%	-76*	-3%
CCOc1cc(N2CCOCC2)c(OCC)cc1NC(=O)COc1ncnc2ccccc12	?	-18%	-35%	-3%	51	-9%
COC(=O)C1(C(=O)OC)Cc2conc2[C@@H]1c1ccccc1	nt	nt	-10%[14.2 µM]	nt	nt	nt
CC(C)Oc1ccc(-c2cc(C(=O)NCCN3CCOCC3)c3ccccc3n2)cc1	10µM*	-11%	-5%	-9%	95	11%
COC(=O)[C@]12CCCCC=C1N(Cc1cccc3ccccc13)C(=O)[C@H](CC(=O)NCC13CC4CC(CC(C4)C1)C3)C2	nt	nt	nt	nt	-85*	-14%
CC(C)(C)C(=O)c1cn(CC(=O)O)c2ccccc12	10µM*	?	19%[46.1 µM]	-2%	-8	7%
CN(C)c1ccc(-c2noc(C3CCN(C(=O)Nc4ccc(Cl)cc4)CC3)n2)cc1	?	-16%[46.1 µM]	-1%[46.1 µM]	0%	18	?
Cc1nc(C)c(-c2ccc(SCC(=O)Nc3ccc(Br)cc3)nn2)s1	nt	?	nt	nt	-69*	-17%
N#C/C(=C\C=C\c1ccccc1)c1nc(-c2ccc(Cl)cc2)cs1	-12%	nt	nt	-1%	-60*	-5%

Screening results (PubChem)
